# Records with an inconclusive call do not appear. Where a call stands in place of a potency, no number is given. Active and inactive are the calls of the source. Unless noted, the call rests on the fitted dose curve; in most records, active means well fitted curve in the direction sought with a large enough effect; inconclusive means small, poorly fitted or top-dose-only effect, or another doubt; inactive means no such curve, though single readings can be large; an effect the other way counts as inactive or inconclusive.
# Key:
# [1] = molecular target: Glutaminase kidney isoform, mitochondrial (Homo sapiens) (UniProt O94925); assay: qHTS for Inhibitors of Glutaminase (GLS): LOPAC Validation (AID 624146);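 further: glutamate product detected by oxidase and peroxidase coupled Amplex red fluorescence gain; nearly all actives have a fitted effect of over 60% in size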
# Procedure, shortened: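 Glutamate formation by hKGA was monitored fluorometrically using coupled glutamate oxidase, HRP and Amplex Red. Substrate was added as 1 mM L-glutamine solution; incubation was 30 min at RT after an initial read.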
# [2] = qHTS of Trypanosoma Brucei Inhibitors: LOPAC Validation (AID 624147)
# Procedure, shortened: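 Luminescent Kinase-Glo Plus end-point after 45 min room-temperature reaction of T. brucei pyruvate kinase started with 130 uM ADP (final). Buffer TEA 50 mM pH 7.2 with KCl, MgCl2, BSA, Tween-20; titration-based qHTS with fitted concentration-effect curves.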
# [3] = molecular target: Glucagon-like peptide 1 receptor (Homo sapiens) (UniProt P43220); assay: qHTS of GLP-1 Receptor Agonists: LOPAC Validation (AID 624148);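 further: higher luminescence signal means agonism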
# Procedure, shortened: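 HEK293 cells stably co-expressing GLP-1R and a cAMP-responsive luciferase reporter, plated 12 hours before compound, then incubated 4-6 hr at 37 deg C. Luminescence read 12 min after detection reagent.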
# [4] = HTS Assay for Allosteric Antagonists of the Human D2 Dopamine Receptor: Hit Validation in HTRF (AID 624455);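 further: stable D1 dopamine receptor cell line scored for blocking the D1 response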
# Procedure, shortened: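 Hit validation in cells stably expressing the D1 dopamine receptor, run in HTRF format. Compounds were tested for their ability to inhibit the D1-mediated response.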
# [5] = Cell Proliferation Assay against the TMD8 Cell Line (AID 651645); details: TMD8 DLBCL cell line proliferation/viability; at 46.1 µM (top of the series) unless noted;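 further: cells exposed to compound for 48 h before reading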
# Procedure, shortened: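 TMD8 ABC DLBCL cells, 500 per well in phenol red-free RPMI with 5% FBS, were treated with compound by pin transfer and incubated 48 hours at 37C, 5% CO2. Viability was read by CellTiter-Glo luminescence, normalised to DMSO (100%) and 9.2 uM bortezomib (0%).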
# [6] = qHTS assay for small molecule agonists of the antioxidant response element (ARE) signaling pathway (AID 651741; active means well fitted activation curve with a large enough effect in the signal ratio; the % refers to the signal ratio; further: potency means the concentration at half of the fitted maximal effect)
# Procedure, shortened: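 CellSensor ARE-bla HepG2 cells (2,000/well) carrying ARE-driven beta-lactamase, exposed 16 h at 37 C. LiveBLAzer B/G FRET substrate added for 2 h at room temperature; fluorescence intensity read.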
# [7] = molecular target: Luciferin 4-monooxygenase (Photinus pyralis) (UniProt P08659); assay: Biochemical firefly luciferase enzyme assay for NPC (AID 624030);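 further: purified P. pyralis luciferase at 10 nM with luciferin and ATP substrate; nearly all actives have a fitted effect of over 70% in size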
# Procedure, shortened: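 Purified P. pyralis luciferase at 10 nM in 50 mM Tris Acetate (final), luminescence read within 5 minutes of enzyme addition to compounds. Activity normalised to PTC124 versus DMSO; concentration-response curves classed by r2, magnitude and activity.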
# [8] = qHTS assay for small molecule activators of the p53 signaling pathway (AID 651743; active means well fitted activation curve with a large enough effect in the signal ratio, not every such curve was filed as active; the % refers to the signal ratio); details: HCT-116 p53RE-bla, beta-lactamase FRET ratio, 16 h; activation: stronger effect = higher value
# Procedure, shortened: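 p53RE-bla HCT-116 cells carrying a beta-lactamase reporter under p53 response elements were exposed to compounds for 16 hours at 37 C. Reporter activity read as fluorescence after 2 hours at room temperature with LiveBLAzer B/G FRET substrate.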
# [9] = Cytotoxicity counterscreen for NFkB agonists and antagonists (AID 624476); further: potency means the concentration at half of the fitted maximal effect
# [10] = qHTS Assay for Identification of Small Molecule Agonists for NFkB Signaling Pathway. (AID 624478)
# Procedure, shortened: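 NFkB-bla ME-180 cells carry a beta-lactamase reporter. They received compound plus TNF alpha at 10 pM final (its EC50) for 5 h at 37 C. Reporter activity was read as 460/530 nm emission ratio after 2 h LiveBLAzer substrate loading.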
# [11] = qHTS Assay for Identification of Small Molecule Antagonists for NFkB Signaling Pathway. (AID 624479; calls by dose curve;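 further: pathway stimulated with TNF alpha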; further: potency means the concentration at half of the fitted maximal effect)
# [12] = Cell Proliferation Assay against the HBL1 Cell Line (AID 651646); details: HBL1 DLBCL cells; at 46.1 µM (top of the series) unless noted;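 further: cells exposed to compound for 48 h before reading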
# Procedure, shortened: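 HBL1 ABC DLBCL cells, 500/well in RPMI with 5% FBS, treated for 48 h at 37C. Viability read by CellTiter-Glo luminescence, normalized to DMSO as 100% and 9.2 uM bortezomib as 0%.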
# [13] = Cell Proliferation Assay against the TMD8 Cell Line (Caspase readout at 16 hrs) (AID 651712); further: potency means the concentration at half of the fitted maximal effect
# Procedure, shortened: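 TMD8 cells in RPMI with 5% FBS were treated with compound for 16 h at 37 C, then caspase 3/7 activation was read by Caspase-Glo luminescence. Percent activity was scaled to DMSO (0%) and 9.2 uM bortezomib final (100%).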
# [14] = Cell Proliferation Assay against the TMD8 Cell Line (Caspase readout at 8 hrs) (AID 651713); further: potency means the concentration at half of the fitted maximal effect
# Procedure, shortened: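 TMD8 cells in RPMI plus 5% FBS were treated with compound for 8 h at 37C. Caspase 3/7 activation was read by Caspase-Glo luminescence. Percent activity was scaled from DMSO (0%) to 9.2 uM bortezomib final (100%).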
# [15] = S16 Schwann cell PMP22 intronic element firefly luciferase assay (AID 624032); further: nearly all actives have a fitted effect of over 30% in size; further: potency means the concentration at half of the fitted maximal effect
# Procedure, shortened: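 Rat S16 Schwann cells stably carrying firefly luciferase driven by a PMP22 intronic element, in 10% FBS, treated 24 h at 37 C. ONE-Glo luminescence normalized to PTC124 control and DMSO (0%); curves classed by r2, magnitude and activity.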
# [16] = qHTS of Nrf2 Activators: LOPAC Validation (AID 624149)
# Procedure, shortened: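 AREc32_Fluc cells, 1000/well in OPTI-MEM with 5% FBS, grown overnight, then exposed to compounds for 24 hr at 37 deg C, 5% CO2. ARE-driven firefly luciferase read by Steady-Glo luminescence after 30 min at RT.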
# [17] = S16 Schwann cell viability assay (CellTiter-Glo assay) (AID 624031);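 further: cellular ATP luminescence as a viability measure; nearly all actives have a fitted effect of over 70% in size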
# Procedure, shortened: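 Native S16 rat Schwann cells, 500-750 cells/well in DMEM with 10% FBS, dosed with compound after overnight culture and incubated 24h at 37 degree Celsius/5% CO2. Viability by CellTiter-Glo luminescence; % activity normalized to no-cell wells and DMSO-treated cells.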
# Sequence of Glutaminase kidney isoform, mitochondrial (Homo sapiens) (O94925 whole entry, looked up, canonical isoform): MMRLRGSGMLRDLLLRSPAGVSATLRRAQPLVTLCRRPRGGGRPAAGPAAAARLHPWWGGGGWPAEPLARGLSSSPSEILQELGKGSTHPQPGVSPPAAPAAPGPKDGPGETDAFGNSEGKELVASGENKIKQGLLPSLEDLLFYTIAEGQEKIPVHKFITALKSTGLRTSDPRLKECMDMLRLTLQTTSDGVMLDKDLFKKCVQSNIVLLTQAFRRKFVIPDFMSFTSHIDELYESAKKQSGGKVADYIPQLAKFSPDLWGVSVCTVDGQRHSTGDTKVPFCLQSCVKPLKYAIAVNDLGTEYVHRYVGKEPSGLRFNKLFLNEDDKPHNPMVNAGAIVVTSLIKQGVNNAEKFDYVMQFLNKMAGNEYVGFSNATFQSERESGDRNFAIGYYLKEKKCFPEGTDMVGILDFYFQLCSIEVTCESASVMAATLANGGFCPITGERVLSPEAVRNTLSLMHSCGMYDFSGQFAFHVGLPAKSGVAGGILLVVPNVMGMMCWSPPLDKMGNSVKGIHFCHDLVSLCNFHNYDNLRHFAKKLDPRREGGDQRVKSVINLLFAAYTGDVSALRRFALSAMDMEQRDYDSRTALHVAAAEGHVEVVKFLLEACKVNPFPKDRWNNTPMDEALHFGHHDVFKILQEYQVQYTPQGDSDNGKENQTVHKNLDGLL
# Sequence of Glucagon-like peptide 1 receptor (Homo sapiens) (P43220 whole entry, looked up): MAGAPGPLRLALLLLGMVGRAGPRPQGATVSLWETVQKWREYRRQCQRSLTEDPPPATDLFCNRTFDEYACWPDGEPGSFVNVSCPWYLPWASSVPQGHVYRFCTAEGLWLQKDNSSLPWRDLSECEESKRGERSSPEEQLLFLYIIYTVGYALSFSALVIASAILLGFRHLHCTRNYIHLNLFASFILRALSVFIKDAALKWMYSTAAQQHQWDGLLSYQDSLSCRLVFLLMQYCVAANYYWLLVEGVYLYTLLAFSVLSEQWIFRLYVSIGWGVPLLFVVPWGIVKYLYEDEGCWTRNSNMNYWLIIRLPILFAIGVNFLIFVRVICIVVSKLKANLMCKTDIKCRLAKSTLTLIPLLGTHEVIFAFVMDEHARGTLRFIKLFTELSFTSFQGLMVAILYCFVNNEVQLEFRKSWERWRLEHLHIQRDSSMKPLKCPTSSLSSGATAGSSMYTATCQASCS
# Sequence of Luciferin 4-monooxygenase (Photinus pyralis) (P08659 whole entry, looked up): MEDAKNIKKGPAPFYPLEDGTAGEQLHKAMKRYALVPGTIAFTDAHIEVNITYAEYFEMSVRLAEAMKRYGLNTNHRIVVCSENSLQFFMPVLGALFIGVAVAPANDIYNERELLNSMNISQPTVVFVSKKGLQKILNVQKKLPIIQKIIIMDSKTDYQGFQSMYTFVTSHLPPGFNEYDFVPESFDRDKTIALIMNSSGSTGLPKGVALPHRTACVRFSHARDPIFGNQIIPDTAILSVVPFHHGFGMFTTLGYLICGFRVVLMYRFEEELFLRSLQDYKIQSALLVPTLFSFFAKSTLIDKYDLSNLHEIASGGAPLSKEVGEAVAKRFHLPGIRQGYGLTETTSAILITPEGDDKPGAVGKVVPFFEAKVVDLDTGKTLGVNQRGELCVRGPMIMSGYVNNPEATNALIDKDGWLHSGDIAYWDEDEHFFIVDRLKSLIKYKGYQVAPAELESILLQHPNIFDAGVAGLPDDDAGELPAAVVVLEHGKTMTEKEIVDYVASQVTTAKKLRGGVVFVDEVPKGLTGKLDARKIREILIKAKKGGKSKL
structure (smiles),measurement,setting,value
O=C(Cc1ccc(Cl)c(Cl)c1)N1CCCCC1CN1CCCC1 (stereo unspecified),Potency,[1],inactive
same,outcome,[2],inactive
same,outcome,[3],inactive
same,Potency,[4],inactive
CCCCN1CCC(CNC(=O)c2c3n(c4ccccc24)CCCO3)CC1,viability (% of control),[5],119%
CCCCC(CC)COC(=O)c1ccccc1C(=O)O (stereo unspecified),Potency,[6],54500 nM (active)
CO/C=C(/C(=O)OC)c1ccccc1Oc1cc(Oc2ccccc2C#N)ncn1,Potency,[7],inactive
same,Potency,[6],13700 nM (active)
same,activation,[8],25% (inactive)
CC(=O)Nc1ccc(OC[C@](C)(O)C(=O)Nc2ccc([N+](=O)[O-])c(C(F)(F)F)c2)cc1,Potency,[9],inactive
same,outcome,[10],inactive
same,Potency,[11],inactive
same,viability (% of control),[5],86.6%
same,"viability, percent of control",[12],96.7%
same,Potency,[13],inactive
same,Potency,[14],inactive
C/C=C(/C)C(=O)O[C@H]1C(C)=C2[C@H]([C@@H]1OC(=O)CCCCCCC)[C@@](C)(OC(C)=O)C[C@H](OC(=O)CCC)[C@@]1(O)[C@H]2OC(=O)[C@@]1(C)O,Potency,[1],inactive
same,outcome,[2],inactive
same,Potency,[4],inactive
COCCn1c2c([n+](Cc3cnccn3)c1C)C(=O)c1ccccc1C2=O,Potency,[11],4.7 nM (active)
CCOc1ccc(Nc2nc(-c3c(C)nc4ccccn34)cs2)cc1,Potency,[11],335 nM (active)
O=C(Oc1ccc([N+](=O)[O-])cc1)N1CCC(C(O)(c2ccc3c(c2)OCO3)c2ccc3c(c2)OCO3)CC1,Potency,[9],inactive
same,outcome,[10],inactive
same,Potency,[11],inactive
same,viability (% of control),[5],68.8%
same,"viability, percent of control",[12],72%
same,Potency,[14],inactive
O=C(Nc1ccc(Oc2ccc(Cl)cc2)c(Cl)c1)c1cc(I)cc(I)c1O,Potency,[15],10200 nM (active)
C[C@@]12O[C@@H](C[C@]1(O)CO)n1c3ccccc3c3c4c(c5c6ccccc6n2c5c31)CNC4=O,Potency,[11],1490 nM (active)
Cc1ccccc1-n1c(Cn2cnc3c(N)ncnc32)nc2cccc(C)c2c1=O,Potency,[9],13200 nM (active)
same,outcome,[10],inactive
same,Potency,[11],inactive
same,viability (% of control),[5],15.8%
same,"viability, percent of control",[12],62.6%
COc1cc2c(cc1O)CC[C@@H]1[C@@H]2CC[C@]2(C)[C@@H](O)CC[C@@H]12,"viability, percent of control",[12],37.3%
O=C(N[C@H]1CN2CCC1CC2)c1ccc(Cl)cc1,Potency,[1],inactive
same,outcome,[2],inactive
same,Potency,[4],inactive
C#CCOC(=O)C1=CCCN(C)C1,Potency,[1],inactive
same,outcome,[2],inactive
same,outcome,[3],inactive
same,outcome,[16],inactive
same,Potency,[4],inactive
Cc1c(C(=O)Nc2cccc(C(F)(F)F)c2)cc(-c2ccccc2)n1CCCN1CCOCC1,Potency,[9],inactive
same,outcome,[10],inactive
same,viability (% of control),[5],3.39%
same,"viability, percent of control",[12],18.7%
COC(=O)[C@@H](N)CCCN=C(N)N[N+](=O)[O-],Potency,[7],inactive
same,Potency,[17],inactive
same,Potency,[15],inactive
same,Potency,[1],inactive
same,outcome,[2],inactive
same,outcome,[16],inactive
same,Potency,[4],inactive
CC(C)[C@]12O[C@H]1[C@@H]1O[C@]13[C@]1(O[C@H]1C[C@H]1C4=C(CC[C@@]13C)C(=O)OC4)[C@@H]2O,Potency,[9],33.2 nM (active)
same,outcome,[10],inactive
same,Potency,[11],33.5 nM (active)
same,viability (% of control),[5],3.13%
same,"viability, percent of control",[12],35%
same,Potency,[13],13.2 nM (active)
same,Potency,[14],132 nM (active)

# From PubChem BioAssay (NCATS)
